Reference: PubChem BioAssay (NCI)
The panel holds about 83,000 compounds, 20% with a hit somewhere; the sample as a whole holds those more often.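 The endpoint reported here, percent growth, reads 100 for growth as untreated, 0 for no net growth and -100 for all cells dead.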 Unmarked numbers belong to inactive results. The source made the active and inactive calls. How the source made its calls: active means growth percent below 10; inactive means the rest.

Experiments:
Assay in all cases: NCI-60 one-dose screen, 48 h (100 = growth as untreated, 0 = no growth, -100 = all killed)
Details in all cases: 10 µM unless noted
NCI-H23 lung = tested on: NCI-H23 lung
NCI-H226 lung = tested on: NCI-H226 lung
NCI-H322M lung = tested on: NCI-H322M lung
HOP-62 NSCLC = tested on: HOP-62 NSCLC
NCI-H460 lung = tested on: NCI-H460 lung
HOP-92 NSCLC = tested on: HOP-92 NSCLC
NCI-H522 lung = tested on: NCI-H522 lung
A549/ATCC NSCLC = tested on: A549/ATCC NSCLC
786-0 renal = tested on: 786-0 renal
COLO 205 colon = tested on: COLO 205 colon

Row | Structure (SMILES) | growth (NCI-H23 lung) | growth (NCI-H226 lung) | growth (NCI-H322M lung) [%] | growth (HOP-62 NSCLC) | growth (NCI-H460 lung) | growth (HOP-92 NSCLC) | growth (NCI-H522 lung) | growth (A549/ATCC NSCLC) | growth (786-0 renal) | growth (COLO 205 colon)
1 | CC1(C)C(N)=Nc2cc(OCCCN3Cc4ccccc4C3)c(OCC3CC3)cc21 | 93.5% | 82.9% | 82.3 | 93.2% | 79.8% | 63.7% | 59.6% | 77.2% | 64% | -57.2% (active)
2 | O=S(=O)(NCCNc1nccc(-c2c(-c3ccc(F)c(O)c3)nc3sccn23)n1)c1ccc(F)cc1 | 36.6% | 83.6% | 47.6 | 48.3% | 21.9% | 33.6% | 28.5% | 26.9% | 38.1% | 26.2%
3 | COc1ccc(NC(=O)Nc2ccc(OCCCCCC(=O)NO)cc2)cc1 | 98% | 100% | 94.7 | 102% | 96.3% | 94% | 68.1% | 90.3% | 97.1% | 110%
4 | NC(=O)c1cccc([C@@H]2O[C@H](CO)[C@@H](O)[C@H]2O)c1 | 63.7% | 73.1% | 87 | 47.7% | 103% | 52.4% | 42.2% | 71.6% | 12.9% | 40.5%
5 | CSc1nc(C)c([N+](=O)[O-])c(N)n1 | 101% | 102% | 93.7 | 104% | 104% | 89.3% | 77.2% | 76.2% | 103% | 110%
6 | COc1ccc(C(O)c2cc3c(N)c(C(=O)Nc4cccc(Cl)c4C)sc3nc2C)cc1 (stereo not given) | 25.5% | 54.5% | 39.4 | 16.2% | -6.01% (active) | 16.2% | -34.9% (active) | 10.5% | 22.2% | -23% (active)
7 | N=c1c(S(=O)(=O)c2ccccc2)cc2c(=O)n3ccccc3nc2n1CC1CCCO1 (stereo not given) | 99.8% | 103% | 96.4 | 95% | 105% | 94.5% | 100% | 111% | 103% | 113%
8 | O=C(/C=C(O)/C=C/c1cccc2[nH]ccc12)/C=C/c1cccc2[nH]ccc12 | 80.5% | 99.5% | 98.9 | 76.4% | 98.3% | 62.1% | 34% | 87.5% | 86% | 55.8%
9 | COc1cc(OC)c2sc(-c3ccc(-n4cncc4-c4cc(OC)c(OC)c(OC)c4)cc3)nc2c1 | 54.5% | 52.7% | 86.8 | 79.6% | 46.2% | 14.8% | 43.2% | 50.9% | 67.2% | 44.5%
10 | C/C=C(/C)n1cnc2c(Nc3ccccn3)nc(Cl)nc21 | 102% | 102% | 99.3 | 102% | 103% | 99.9% | 87.1% | 104% | 101% | 114%
11 | CCN1C(=O)N(CC)C2C1NC(=S)N2/N=C/c1ccc(C(F)(F)F)cc1 (stereo not given) | 79.8% | 74.2% | 82.5 | 71.2% | 75.6% | 50.6% | 48.2% | 39.8% | 79.7% | 80.7%
12 | CCN1CCN(c2cc(C)nc(N(CCNc3ccnc4cc(Cl)ccc34)Cc3ccc4c(c3)OCO4)n2)CC1 | 13.6% | 47.7% | 28.3 | -14.3% (active) | 8.38% (active) | 44.6% | -81.7% (active) | 2.91% (active) | -76.8% (active) | -89.5% (active)
13 | N#Cc1c(-c2ccccc2)nc(SCC(O)CN2CCOCC2)nc1N1CCOCC1 (stereo not given) | 81.7% | 80% | 52.3 | 48% | 34% | 30.7% | 63.3% | 80.3% | 38.1% | 81.1%
14 | CCCCNc1cc(-c2cn[nH]c2-c2cc(C)cc(OC)c2)nc(-c2cccnc2)n1 | 101% | 87.4% | 86.9 | 95.6% | 99.7% | 68.2% | 81.2% | 94.3% | 68.2% | 99.5%
15 | c1nc2ccc(-c3cc4ccc5[nH]ncc5c4c4c3CCCC4)cc2[nH]1 | 78.8% | 57.1% | 41 | 74.3% | 63.1% | 66% | 37.5% | 65.1% | 43.6% | 52.2%
16 | O=S(=O)(NCCCNc1nccc(-c2c(-c3cccc(F)c3)nc3occn23)n1)c1ccc(F)cc1 | 84.4% | 39.6% | 73.2 | 63.7% | 52.7% | 61.4% | 38.7% | 31.1% | 66% | 17.7%
17 | COc1ccc(Nc2ncccc2/C=C/C(=O)c2cc(OC)c(OC)c(OC)c2)cc1 | -8.11% (active) | -43.2% (active) | 52 | -19.2% (active) | -44.9% (active) | -33.8% (active) | -76.5% (active) | -57.1% (active) | -64.2% (active) | -77% (active)
18 | Ic1ccccc1I | 98.9% | 90.5% | 126 | 90.3% | 104% | 90.2% | 100% | 98.5% | 92% | 127%
19 | O=C(/C=C/c1ccc(Cl)cc1)c1cccc(OCCCOc2cccc(C(=O)/C=C/c3ccc(Cl)cc3)c2)c1 | 102% | 104% | 103 | 107% | 102% | 120% | 96.2% | 92.7% | 102% | 113%
20 | Cn1c(=O)c2[nH]c(SCC(=O)Nc3ccc(C(=O)/C=C/c4ccccc4Cl)cc3)nc2n(C)c1=O | 98.1% | 93.1% | 97.6 | 90.4% | 102% | 65% | 94.3% | 86.7% | 88.3% | 117%
21 | COc1ccc(C(=O)c2cc3c(N)c(C(=O)Nc4ccccc4)sc3nc2C)cc1 | 36.1% | 65.3% | 63 | 44.8% | 6.22% (active) | 82.2% | 9.62% (active) | 31.1% | 46.4% | 7.64% (active)
22 | CCc1ccc(CCC(=O)Nc2ncc(Cc3ccccc3)s2)o1 | 37.6% | 64.3% | 54.7 | 23% | 7.58% (active) | 87.8% | -2.33% (active) | 32% | 41.6% | 12.3%
23 | S=c1nc2oc(-c3ccccc3)c(-c3ccccc3)c2c(/N=C\c2ccco2)[nH]1 | 88.2% | 102% | 105 | 82.5% | 115% | 92.4% | 86.1% | 95.3% | 97% | 120%
24 | Cc1[nH]c(C2CC(c3ccc(C(F)(F)F)c(F)c3)=NN2c2ccccc2)c(C)c1C(=O)NCC(F)(F)F (stereo not given) | 89% | 77.2% | 88 | 91.4% | 94.2% | 113% | 89.5% | 84.8% | 90.7% | 93.7%
25 | CC1(C)N=C(N)N=C(N)N1c1cccc(CCc2ccccc2)c1 | 21.7% | 48.1% | 45.8 | 45% | 16.1% | 63.2% | 21.4% | 24.8% | 30.8% | 29.5%
26 | N=C(N)c1ccc(-c2ccc(-c3cc(Cl)cc(Cl)c3)s2)nc1 | 75.5% | 93.7% | 52.8 | 86.5% | -60.3% (active) | 87.8% | 34.1% | 0.133% (active) | 79.6% | -38.4% (active)
27 | NS(=O)(=O)c1ccc(-c2cc(-c3nnc(SCC(=O)Nc4ccc(C(=O)/C=C/c5ccc(Cl)cc5)cc4)n3-c3ccccc3)c3ccccc3n2)cc1 | 102% | 96.6% | 89.3 | 100% | 97.7% | 93.1% | 89.9% | 95% | 73.4% | 103%
